According to PubChem BioAssay (NCI):
Where “and” joins values, the source holds several entries; their conditions need not be identical. Equal entries are not always repeated. This is part of a sample that, as a whole, favours compounds with a hit. Of some 83,000 tested, about 20% had one in any assay.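 Compound tested at a single concentration for 48 hours in 96-well plates; a percent growth value below 10 was scored as active.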 Calls of active or inactive are those of the source.

The molecules below were run on TK-10 renal (assay: NCI-60 one-dose screen, 48 h (100 = growth as untreated, 0 = no growth, -100 = all killed)). Conditions: 10 µM unless noted.

Structure (SMILES)	growth
CCCCCCCCCCCCCC1=C(O)C(=O)C(CC2=C(O)C(=O)C(CCCCCCCCCCCCC)=C(O)C2=O)=C(O)C1=O	33% [100 µM] (inactive) and -1.5% [100 µM] (active)
COc1ccc2c3c(c(=O)n(C)c2c1OC)C=CC(C)(C)O3	8.86% [100 µM] (active) and 15% [100 µM] (inactive)
CCCn1c2c(c3ccccc3c1=O)C(=O)c1ccccc1-2	88% [100 µM] (inactive) and 22.3% [100 µM] (inactive)
C#CCn1c2c(c3ccccc3c1=O)C(=O)c1ccccc1-2	17.2% [100 µM] (inactive) and -69.9% [100 µM] (active)
CC(=O)OC(=C(C#N)C#N)c1nccnc1C(C)=O	102% [20 µM] (inactive) and -96% [20 µM] (active)
N#C/C(=C\c1ccccc1)C(=O)Nc1nnc(-c2ccccc2)o1	88.2% [100 µM] (inactive) and 4.58% [100 µM] (active)
CC(C)(C)O/N=C/c1cc(NC(=S)c2ccsc2)ccc1Cl	-90.2% [100 µM] (active) and -20.8% [100 µM] (active)
CCOc1cc2c(cc1O)/C(=N\N)C[C@@H]1[C@@H]2CC[C@]2(C)[C@@H](O)CC[C@@H]12	36.7% [100 µM] (inactive) and -97% [100 µM] (active)
COC(=O)C(=O)C(C(=O)C(=O)Nc1ccccc1C(=O)OC)c1nc2ccc(C(=O)c3ccccc3)cc2[nH]c1=O (stereo not drawn)	82.4% [100 µM] (inactive) and 16.6% [100 µM] (inactive)
COc1cc2c(cc1-c1coc3cc(OCC=C(C)C)ccc3c1=O)OCO2	5.74% [100 µM] (active) and 19.4% [100 µM] (inactive)
CC#CC#C/C=C1/C=CC2(CCCCO2)O1 (stereo not drawn)	112% [100 µM] (inactive) and -41.5% [100 µM] (active)
CC1OC(OC2C(O[C@H]3CC[C@@]4(C)C(=CC[C@H]5[C@@H]6C[C@@H]7O[C@]8(CC[C@H](C)CN8)[C@@H](C)[C@@H]7[C@@]6(C)CC[C@@H]54)C3)OC(CO)C(O)C2OC2OC(CO)C(O)C(O)C2O)C(O)C(O)C1O (stereo partly drawn)	95.2% [100 µM] (inactive) and -95% [100 µM] (active)
COc1c2c(c(OC)c3c1c(=O)c1ccccc1n3C)OCO2	54.2% [100 µM] (inactive)
CCOC(=O)c1nc2cc(C(F)(F)F)ccc2nc1Nc1ccc(F)cc1	42.7% [100 µM] (inactive) and 3.59% [100 µM] (active)
Cc1cc(N2CCCC2)c([N+](=O)[O-])cc1[N+](=O)[O-]	89.8% [100 µM] (inactive) and 75.9% [100 µM] (inactive)
C/C(Cl)=N/OC(=O)Nc1ccc(S(N)(=O)=O)c(C)c1	-100% [100 µM] (active)
C[C@]12CC[C@@H]3c4cc(Br)c(O)c(Br)c4CC[C@H]3[C@@H]1CC(Br)C2=O (stereo partly drawn)	-93.2% [100 µM] (active) and -97.6% [100 µM] (active)
NC1=NN(c2ccccc2)C2(c3ccncc3C(=O)O)C1C(N)=NN2c1ccccc1 (stereo not drawn)	106% [100 µM] (inactive) and 9.31% [100 µM] (active)
N#CC1C(=O)N(c2ccccc2)NC12OC(=O)c1ccncc12 (stereo not drawn)	88.7% [20 µM] (inactive) and 4.38% [20 µM] (active)

Structure (SMILES)	growth
N#Cc1c(=N)cc2c3ccccc3oc3c(C#N)c(N)[nH]c1c32	47.1% [100 µM] (inactive) and 2.25% [100 µM] (active)
Oc1ccccc1-c1n[nH]c(-c2ccccc2O)n1	46.3% [100 µM] (inactive) and 4.42% [100 µM] (active)
O=C(O)c1cnccc1-c1cc(=O)[nH]n1-c1ccccc1	53.2% [100 µM] (inactive) and -7.14% [100 µM] (active)
CCC1CC(C)C(O)/C=C/C=C/CC(C)OC(=O)CC(O)C(OC)C1OC1OC(C)CC(O)(C(C)=O)C1O (stereo not drawn)	62.1% [100 µM] (inactive) and 38.8% [100 µM] (inactive)
CC(C)=CCC/C(C)=C/CC/C(C)=C/CC/C(C)=C/C=C/C=C(\C)CC/C=C(\C)CC/C=C(\C)CCC=C(C)C	106% [100 µM] (inactive) and -87% [100 µM] (active)
N#Cc1c(SCc2ccccc2)nc(-c2ccccc2)[nH]c1=S	9.89% [100 µM] (active) and 3.82% [100 µM] (active)
Nc1nc(Nc2cc(F)c(Cl)c(F)c2)cc(=O)[nH]1	111% [100 µM] (inactive) and 27.1% [100 µM] (inactive)
Nc1cc2c3c(cccc3c1)C(=O)N(c1ccc(OCCN3CCCCC3)cc1)C2=O	-13.5% [100 µM] (active) and -100% [100 µM] (active)
CC(C)C1OC23CCCCC2C(C#N)(C#N)C1(C#N)C(=N)O3 (stereo not drawn)	39.7% [100 µM] (inactive)
NNC1=N/C(=C\c2ccco2)C(Cl)=N1	67% [100 µM] (inactive) and 2.87% [100 µM] (active)
ClC(Cl)(Cl)C1CCOC1n1nnc2ccccc21 (stereo not drawn)	73% [100 µM] (inactive) and 16.8% [100 µM] (inactive)
Cc1cc(-c2nc3ccccc3s2)ccc1N	35.5% [100 µM] (inactive) and 15.8% [100 µM] (inactive)
Cc1sccc1C(=S)Nc1ccc(Cl)c(/C=N/OC(C)(C)C)c1	-91.4% [100 µM] (active) and -90.7% [100 µM] (active)
CC(=O)c1cc2c(s1)C(=O)c1sccc1C2=O	-14.4% [100 µM] (active) and -100% [100 µM] (active)
O=C(CCc1ccccc1)On1c(-c2ccccc2)nc2ccccc2c1=S	9.44% [100 µM] (active) and -36.2% [100 µM] (active)
CN(C)CCNc1ccc(NCC[N+](C)(C)Cc2ccc([N+](=O)[O-])cc2)c2c1C(=O)c1ccccc1C2=O	36.4% [25 µM] (inactive) and 2.65% [25 µM] (active)
N#CC1=C(N)OC(c2cccc([N+](=O)[O-])c2)C1(C#N)C#N (stereo not drawn)	-66.6% [100 µM] (active) and -87.5% [100 µM] (active)
Nc1cc2c3c(cccc3c1)C(=O)N(c1ccc(OCCN3CCCC3)cc1)C2=O	33.8% [100 µM] (inactive) and -100% [100 µM] (active)
CC(=O)OC(C)c1cc2c(s1)C(=O)c1ccsc1C2=O (stereo not drawn)	-61.4% [100 µM] (active) and -100% [100 µM] (active)
